Results on 14 compounds are retold here after the supplement of paper PMC8007513.

Molecules are shown by their SMILES. Counter-ions that a name gives are not always drawn. ± gives the standard error. Out of some 1,300 compounds screened, about 130 (10%) showed an effect of 50% or more. Shown is part of a subset that was picked to be rich in strong results.

The assay relates to Trichoderma virens ATCC 9645. The assay is described as follows: growth yield (OD600) with compound + IPBC relative to untreated control; higher = less growth inhibition. The conditions noted are these: compound concentration: 100 uM, IPBC concentration: 200 ng/ml. The method in brief:
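Growth appears as means of duplicate screens, relative to the control containing neither agent. To obtain it, OD600 was read on a BioTek EL800 at 40 h and 72 h. The cultures were 100 μl aliquots in 96-well plates at 30 °C, holding Trichoderma virens ATCC 9645 spores at 15,000 spores ml^−1 in potato dextrose broth, library compounds at 100 μM final, and, in some wells, a biocide at 200 ng ml^−1.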

Consider `CCCCc1nc(Cl)c(CO)n1Cc1ccc(-c2ccccc2-c2nnn[nH]2)cc1` [Losartan] + CCCCNC(=O)OCC#CI [3-iodo-2-propynyl butylcarbamate (IPBC)], for which the growth yield by setting is: (40 h) 98.3 ± 6.2%; (72 h) 96.7 ± 5.7%.

For `CC[C@@H](CO)NC(=O)[C@@H]1C=C2c3cccc4[nH]cc(c34)C[C@H]2N(C)C1` [Methylergometrine maleate] + CCCCNC(=O)OCC#CI [3-iodo-2-propynyl butylcarbamate (IPBC)], the growth yield came out at 79.7 ± 4.8% (40 h) and 88 ± 2% (72 h).

As to `NS(=O)(=O)c1cc2c(cc1Cl)NC(CC1CCCC1)NS2(=O)=O` (stereo not drawn) [Cyclopenthiazide] + CCCCNC(=O)OCC#CI [3-iodo-2-propynyl butylcarbamate (IPBC)], the growth yield worked out at 88.8 ± 1.4% (40 h) and 98.48 ± 0.32% (72 h).

`NCc1ccccc1CC(=O)N[C@@H]1C(=O)N2C(C(=O)O)=C(CSc3nnnn3CC(=O)O)CS[C@H]12` [Ceforanide] + CCCCNC(=O)OCC#CI [3-iodo-2-propynyl butylcarbamate (IPBC)]: the growth yield (40 h) worked out at 92.3 ± 5.6% and the growth yield (72 h) was determined as 97.1 ± 2.1%.

Turning to `CCC1(c2ccc(N)cc2)CCC(=O)NC1=O` (stereo not drawn) [Glutethimide, para-amino] + CCCCNC(=O)OCC#CI [3-iodo-2-propynyl butylcarbamate (IPBC)], the growth yield (40 h) is 111 ± 4.1% and the growth yield (72 h) was determined as 112 ± 4.5%.

Regarding `CC(NC(C)(C)C)C(=O)c1cccc(Cl)c1` (stereo not drawn) [Bupropion hydrochloride] + CCCCNC(=O)OCC#CI [3-iodo-2-propynyl butylcarbamate (IPBC)], the growth yield is, setting by setting: (40 h) 92.1 ± 5.4%; (72 h) 98.5 ± 3%.

As to `COc1cccc(N(C)C(=S)Oc2ccc3c(c2)CCCC3)n1` [Liranaftate] + CCCCNC(=O)OCC#CI [3-iodo-2-propynyl butylcarbamate (IPBC)], the growth yield came to 0% (40 h) and 0% (72 h).

As to `NCC(O)c1ccc(O)cc1` (racemic) [(+,-)-Octopamine hydrochloride] + CCCCNC(=O)OCC#CI [3-iodo-2-propynyl butylcarbamate (IPBC)], the growth yield is, setting by setting: (40 h) 97.4 ± 12%; (72 h) 95 ± 4.6%.

Turning to `CC(=O)N(CC(O)CO)c1c(I)c(C(=O)NCC(O)CO)c(I)c(C(=O)NCC(O)CO)c1I` (stereo not drawn) [Iohexol] + CCCCNC(=O)OCC#CI [3-iodo-2-propynyl butylcarbamate (IPBC)], the growth yield is, setting by setting: (40 h) 91.2 ± 8.3%; (72 h) 93.7 ± 5.6%.

In the case of `O=C(O)/C=C/c1ccc(Cn2ccnc2)cc1` [Ozagrel hydrochloride] + CCCCNC(=O)OCC#CI [3-iodo-2-propynyl butylcarbamate (IPBC)], the growth yield (40 h) worked out at 105 ± 12% and the growth yield (72 h) came out at 103 ± 8.7%.

For the compound `Clc1ccc(C(Cn2ccnc2)OCc2c(Cl)cccc2Cl)c(Cl)c1` (stereo not drawn) [Isoconazole] + CCCCNC(=O)OCC#CI [3-iodo-2-propynyl butylcarbamate (IPBC)], the growth yield by setting is: (40 h) 4.13 ± 0.64%; (72 h) 2.83 ± 0.32%.

Take `Clc1ccc(COC(Cn2ccnc2)c2ccc(Cl)cc2Cl)cc1` (stereo not drawn) [Econazole nitrate] + CCCCNC(=O)OCC#CI [3-iodo-2-propynyl butylcarbamate (IPBC)]: the growth yield worked out at 3.18 ± 0.32% (40 h) and 2.73 ± 0.42% (72 h).

`Clc1ccc(CSC(Cn2ccnc2)c2ccc(Cl)cc2Cl)cc1` (stereo not drawn) [Sulconazole nitrate] + CCCCNC(=O)OCC#CI [3-iodo-2-propynyl butylcarbamate (IPBC)]: the growth yield came to 3.02 ± 0.16% (40 h) and 2.41 ± 0.1% (72 h).

Turning to `Clc1ccc(C(Cn2ccnc2)OCc2ccsc2Cl)c(Cl)c1` (stereo not drawn) [Tioconazole] + CCCCNC(=O)OCC#CI [3-iodo-2-propynyl butylcarbamate (IPBC)], the growth yield runs as follows: (40 h) 3.65 ± 0.16%; (72 h) 2.52%.
